Assay outcomes: PubChem, several laboratories
CYP2C19 activ = human CYP2C19 activators, primary screen, biochemical, luminescence. recombinant CYP2C19, luciferin-H EGE luminescence; hits give high values; 0 = fully inhibited enzyme, 1 = untreated enzyme. activation factor at 5 µM. 96,000 tested, under 10 active. AID 1025, 2008;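 active = activation factor of at least 2 at 5 µM in the primary screen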
CYP2C9 inhib = blockers of cytochrome P450 2C9 activity – biochemical, luminescence, ADME assay, primary screen | P11712 | CYP2C9 Supersomes, luciferin-H conversion | inhibition, % at 5 µM | 96,000 compounds, 20% hits | AID 777, 2007;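 active = blocking of liver enzyme CYP2C9 beyond about 50% at 5 µM, limit read from the data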
Target sequence (P11712 whole entry, looked up): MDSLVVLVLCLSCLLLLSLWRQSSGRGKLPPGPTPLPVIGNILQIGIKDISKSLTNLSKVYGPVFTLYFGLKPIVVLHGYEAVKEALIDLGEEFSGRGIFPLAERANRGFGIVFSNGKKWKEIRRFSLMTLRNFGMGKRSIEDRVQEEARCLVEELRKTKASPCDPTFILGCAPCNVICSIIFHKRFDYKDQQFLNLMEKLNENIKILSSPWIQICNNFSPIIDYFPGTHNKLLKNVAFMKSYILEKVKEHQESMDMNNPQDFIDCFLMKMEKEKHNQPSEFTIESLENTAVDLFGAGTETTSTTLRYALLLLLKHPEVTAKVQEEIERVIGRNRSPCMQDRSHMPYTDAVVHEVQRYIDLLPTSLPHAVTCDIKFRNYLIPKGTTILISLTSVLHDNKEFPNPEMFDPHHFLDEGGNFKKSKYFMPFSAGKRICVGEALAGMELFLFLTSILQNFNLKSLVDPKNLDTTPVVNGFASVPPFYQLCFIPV
CYP2C19 inh = blockers of cytochrome P450 2C19 activity – biochemical, luminescence, ADME assay, primary screen | P33261 | 96,000 compounds, 21% hits | CYP2C19 Supersomes, luciferin-H EGE luminescence, 30 min | inhibition, % at 5 µM;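 active = CYP2C19 inhibition above a set limit at 5 µM in the primary screen, cut at about 50% in these data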
Cav32 inh = Cav3.2 calcium influx blockers – cell-based, Fluo-4 calcium fluorescence, FDSS, MLSMR library, primary screen; Cav3.2-expressing cells; hits give low values; B-score at 10 µM; Voltage-dependent T-type calcium channel subunit alpha-1H (Homo sapiens), O95180; 100,000 compounds, 4% hits;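 active = single-dose well whose peak fluorescence ratio is a statistical outlier from its plate by either plate-standardised score or position-corrected B-score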
CYP2C9 activ = human CYP2C9 activators, primary screen, biochemical, luminescence. recombinant CYP2C9, luciferin-H conversion; hits give high values; factor 1 = untreated enzyme, 0 = blocked. 96,000 compounds, 1.4% hits. activation factor at 5 µM;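 active = activation factor of 2 or more for CYP2C9 at a 5 µM dose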
A number is an active result; 0 = inactive; - = no result shown. The list is not random: actives were taken first. Their share in the collection is about 27%.

SMILES	CYP2C19 activ	CYP2C9 inhib	CYP2C19 inh	Cav32 inh	CYP2C9 activ
CC(C)CCN1C(=O)c2ccccc2C1C(=O)NCc1cccnc1 (stereo not given)	0	0	62	0	0
O=C(Nc1ccc(N2CCCCC2)c(Cl)c1)c1ncn[nH]1	0	0	0	0	0
COc1ccc2c(CC(=O)N3CCc4ccccc43)coc2c1	0	0	63.7	0	0
COc1ccc(C)cc1NC(=O)NCCC1=CCCCC1	0	0	83.0	0	0
Clc1ncn(C23CC4CC(CC(C4)C2)C3)n1	0	0	0	-	0
CCOc1ccc(NC(=O)CSc2nc3cccnc3n2CC)cc1	0	0	0	0	0
CCCn1c(NCc2cccs2)nc2ccccc21	0	0	0	0	0
Cc1ccc(S(=O)(=O)NCCC(=O)NCCN2CCCCCC2)cc1	0	0	0	0	0
CC1(C)CC(=O)C2=C(C1)N(Cc1cccnc1)C(=O)C2(NC(=O)c1cccnc1)C(F)(F)F (stereo not given)	0	0	0	0	0
Cc1nc(NCCO)c(C#N)c2c1COC(C)(C)C2	0	0	0	0	0
N#CC(c1ccc(F)cc1)c1ccc(C(=O)c2ccc(F)cc2)cc1 (stereo not given)	0	77.0	0	0	0
CCOC(=O)C1CCN(C(=O)Nc2ccc3nc(C)c(C)nc3c2)CC1	0	0	0	0	0
Cc1sc2nc(C3CC3)nc(N3CCN(S(=O)(=O)c4ccc(F)cc4)CC3)c2c1C	0	59.2	0	0	0
CCCCNC(=O)Cn1c(=O)oc2cc(S(=O)(=O)N3CC(C)CC(C)C3)ccc21 (stereo not given)	0	57	0	0	0
CC(C)CCNC(=O)c1c(CSc2ccc(Cl)cc2)noc1C(=O)NCc1ccccc1	-	-	-	0	-
CCOC(=O)N1CCC(N2C(=O)c3ccccc3C2Nc2ccccc2)CC1 (stereo not given)	0	80	65	0	0
CCc1cc(-c2n[nH]c(C)c2Oc2ccc(C(C)C)cc2)c(O)cc1O	0	82.7	67.0	0	0
O=C(Nc1ccccc1)N1CC=C(c2ccccc2)CC1	0	0	0	0	0
COc1ccc(N/C=C(\C#N)c2nc3ccccc3n2C)c(OC)c1	0	0	0	0	0
O=S(=O)(c1ccc(Cl)s1)N1CCc2ccccc2C1	0	0	67	0	0
Cc1ccc(NC(=O)C2C3/C=C\CCCCC32)cc1C (stereo not given)	0	0	0	0	0
C=CCN1C(=O)C(O)(CC(=O)c2ccco2)c2cc(Br)ccc21 (stereo not given)	-	-	-	0	-
N#Cc1c(Sc2ncc(C(F)(F)F)cc2Cl)nsc1C/C=N\OCc1ccccc1Br	0	0	0	0	0
CCOCC(O)CS(=O)Cc1ccccc1 (stereo not given)	0	0	0	0	0
CCOc1ccccc1-c1cc(-c2ccc(OC)cc2)nc2c1c(=O)n(C)c(=O)n2C	0	0	0	0	0
SMILES	CYP2C19 activ	CYP2C9 inhib	CYP2C19 inh	Cav32 inh	CYP2C9 activ
O=C(NCc1ccc(F)cc1)c1cc2sccc2n1Cc1ccc(F)cc1	-	-	-	0	-
C=CCOC(=O)C1=C[C@@H](c2csc3ccccc23)C[C@@H](OCCCCO)O1	-	-	-	0	-
Cc1ccc2[nH]c3c(=O)n(Cc4ccncc4)cnc3c2c1	0	63	0	0	0
O=C(NCCC1=CCCCC1)c1ccc(=O)oc1	0	0	56.0	-	0
O=S(=O)(CCc1ccccc1)/N=C/c1cccs1	0	0	0	0	0
Cn1c(=O)[nH]c(=O)c2c1nc(NCCc1ccccc1)n2CC(O)COc1ccccc1 (stereo not given)	0	0	0	0	0
COCC(=O)Nc1cc(OC)ccc1OC	0	0	0	0	0
COc1ccc(CCN(C(=O)c2ccc(F)cc2)C2=CC3CCC(C2)N3C)cc1OC (stereo not given)	0	0	0	-	0
NC(=O)C1(N2CCCCC2)CCN(Cc2ccccc2Cl)CC1	0	0	80	0	0
CC(=O)c1cccc(NC(=O)C2CCCN2S(=O)(=O)c2cccc3cccnc23)c1 (stereo not given)	0	92	56	0	0
CCO[C@H]1OC(C(=O)N2CCN(Cc3ccc4c(c3)OCO4)CC2)=C[C@@H](C(C)(C)C)[C@@H]1CCCO	-	-	-	0	-
